We go through 85 molecules from publication PMC4336329 (PLoS ONE, 2015).

SMILES strings stand for the structures. About 14,000 (4.5%) of roughly 310,000 compounds showed an effect of 50% or more. The effect is printed as a negative number. For the sample, strong results were picked, then their nearest neighbours and some compounds at random.
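Note: peak tail current of the secondary pulse compared with the same well before compound.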

Chain of human ether-à-go-go-related gene (hERG) potassium channel (Q12809 whole entry, looked up): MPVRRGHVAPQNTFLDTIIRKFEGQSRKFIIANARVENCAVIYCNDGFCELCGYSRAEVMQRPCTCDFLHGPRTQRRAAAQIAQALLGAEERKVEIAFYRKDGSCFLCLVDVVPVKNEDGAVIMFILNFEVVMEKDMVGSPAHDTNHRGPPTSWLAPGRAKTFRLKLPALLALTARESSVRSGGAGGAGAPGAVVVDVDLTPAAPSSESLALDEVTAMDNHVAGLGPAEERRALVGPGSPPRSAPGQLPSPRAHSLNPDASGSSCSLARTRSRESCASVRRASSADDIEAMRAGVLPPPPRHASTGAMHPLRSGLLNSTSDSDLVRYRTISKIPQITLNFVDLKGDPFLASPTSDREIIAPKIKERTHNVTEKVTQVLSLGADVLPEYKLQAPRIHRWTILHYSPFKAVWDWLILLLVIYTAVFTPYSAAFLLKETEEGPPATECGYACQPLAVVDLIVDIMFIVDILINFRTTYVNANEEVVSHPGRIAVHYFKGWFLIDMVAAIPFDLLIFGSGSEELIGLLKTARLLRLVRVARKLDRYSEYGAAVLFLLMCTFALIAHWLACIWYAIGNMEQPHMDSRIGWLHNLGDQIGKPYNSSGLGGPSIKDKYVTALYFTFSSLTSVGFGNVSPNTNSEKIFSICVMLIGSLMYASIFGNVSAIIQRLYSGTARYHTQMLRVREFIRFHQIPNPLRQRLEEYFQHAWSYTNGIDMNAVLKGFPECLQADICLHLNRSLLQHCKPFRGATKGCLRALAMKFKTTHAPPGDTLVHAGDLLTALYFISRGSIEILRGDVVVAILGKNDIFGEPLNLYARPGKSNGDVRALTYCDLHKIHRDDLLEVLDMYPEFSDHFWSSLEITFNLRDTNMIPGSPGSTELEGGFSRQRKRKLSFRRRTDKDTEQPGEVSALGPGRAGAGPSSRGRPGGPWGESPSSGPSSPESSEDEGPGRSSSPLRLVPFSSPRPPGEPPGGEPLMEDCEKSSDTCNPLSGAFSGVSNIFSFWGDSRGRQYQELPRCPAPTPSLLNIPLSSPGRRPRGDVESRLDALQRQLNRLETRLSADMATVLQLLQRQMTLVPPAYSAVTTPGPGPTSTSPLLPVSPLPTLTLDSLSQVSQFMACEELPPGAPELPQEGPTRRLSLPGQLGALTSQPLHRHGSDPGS

This assay concerns the target human ether-à-go-go-related gene (hERG) potassium channel (human, UniProt Q12809). In words: primary screen, population patch clamp on CHO cells stably expressing hERG; higher = less effect of the substance. On the procedure: Briefly, Chinese hamster ovary (CHO) cells stably expressing the hERG channel were dislodged from tissue culture flasks and dispensed into PPC plates. […] During the recording, background leak currents were estimated by a 100 ms step to -80 mV from an initial holding potential of -70 mV and subtracted from the subsequent current measurement. The campaign was conducted in two phases using slight differences in recording protocol. In the first phase, the initial voltage pulse used a 100 ms step to -30 mV from a holding potential of -70 mV, a 2 s conditioning step to +25 mV, and a 2 s test step to -30 mV. During the second phase of the screen, the potential during the conditioning step was raised to +45 mV. In both phases of the campaign, a secondary voltage pulse was applied using the same parameters as the second phase initial pulse. The initial and secondary pulses were applied in the absence of compound, and upon application of 1 μM and 10 μM test concentrations. […]
In the case of `Cc1ccc(SCc2[nH]nc3c2C(c2cccnc2)C(C#N)=C(N)O3)cc1` (stereo not shown), the “hERG current change (%, negative = inhibition) at 10uM” value was determined as -2.64%.
The result for `COc1ccc(Br)cc1CN1CCN(C(=O)c2ccc(OC)c(OC)c2)CC1.O=C(O)C(=O)O` reads -38.1%; that for `CCN(CC(=O)Nc1c(F)cccc1F)C(=O)CCNC(=O)c1ccc([N+](=O)[O-])cc1`, -55.4%; that for `COc1cc(C(=O)OCC(=O)c2c[nH]c3ccccc23)ccc1OCC(=O)N1CCOCC1`, 5.92%.
For `CCOc1ccccc1NC(=O)c1cnc(NS(=O)(=O)c2ccccc2)nc1`, the “hERG current change (%, negative = inhibition) at 10uM” value is listed as 17.8%.
The same measure for `CC(Sc1nnc(CN2CCCC2)n1Cc1ccccc1)C(=O)Nc1ccc(F)cc1` (stereo not shown): -61.4%; for `CC1N(C)c2cc(NC(=O)c3ccco3)ccc2C1(C)C` (stereo not shown): -13.9%; for `COc1ccc(C(=O)N2CCN=C2SC)cc1`: 1.04%.
The same measure for `CCCCC1(C(=O)OC)NC(c2ccc(O)cc2)C2C(=O)N(c3ccccc3)C(=O)C21` (stereo not shown): 2.03%; for `C=CCn1c(=O)c2ccccc2n2c(SCC(=O)Nc3sc(C(=O)N(CC)CC)c(C)c3C(=O)OCC)nnc12`: -52.3%.
On to `Cc1cc(Cl)c2oc(C(=O)N3CCN(C(=O)c4ccco4)CC3)c(C)c2c1`, for which the “hERG current change (%, negative = inhibition) at 10uM” value is -53.9%.
Consider `Cc1ccc(N2CCN(C(=O)c3ccccc3)CC2)c(C)c1`, for which the “hERG current change (%, negative = inhibition) at 10uM” value is -18.4%.
As to `Cc1ccc(SCc2nc(-c3ccccc3)no2)cc1`, the “hERG current change (%, negative = inhibition) at 10uM” value is given as 2.3%.
For `Cc1cccc(-c2cc(C(=O)NCc3ccccn3)c3ccccc3n2)c1`, the “hERG current change (%, negative = inhibition) at 10uM” value is on record as -18%.
The result for `Cc1c(C(=O)N/N=C/c2ccc(N3CCOCC3)cc2)nc2ccccn12` reads -1.87%; that for `COc1ccc(NS(=O)(=O)c2cc3c(cc2C)N(C)CCO3)cc1`, -10.5%.
`Cc1nc(NNC(=O)c2ccccc2)cc(-c2ccccc2)n1`: the “hERG current change (%, negative = inhibition) at 10uM” value is 3.7%.
The same measure for `O=C(c1cc(-c2ccc(Cl)cc2)n(-c2cc(Cl)ccc2Cl)n1)N1CCOCC1`: -68.9%; for `O=C(O)c1ccc(N2C(=O)CC(N3CCC(c4nc5ccccc5[nH]4)CC3)C2=O)cc1` (stereo not shown): 4.95%.
With `COc1ccccc1CCNC(=O)CNC(=O)Cc1cccc2ccccc12`, the “hERG current change (%, negative = inhibition) at 10uM” value is given as -1.6%.
The result for `CC(C)NCCCCOc1ccc(Br)cc1Cl.O=C(O)C(=O)O` reads -64.6%.
The same measure for `S=C(Nc1cccc(Cl)c1)NC1CCCCC1`: 7.58%; for `Cc1ccc(C)c(N2CCN(C(=O)C3CCN(S(=O)(=O)c4cccc5nsnc45)CC3)CC2)c1`: -8.49%; for `O=C(CSc1ncnc2c1cnn2-c1ccccc1Cl)N1CCN(C(=O)c2ccco2)CC1`: -65.7%.
The result for `CCCC(c1nnnn1Cc1cccs1)N1CCN(C2CCCC2)CC1.Cl` (stereo not shown) reads -29%.
Turning to `CCCCCC(=O)Nc1c2c(nc3ccccc13)CCC2`, the “hERG current change (%, negative = inhibition) at 10uM” value is given as -45.7%.
In the case of `O=C(CSc1nc2ccccc2[nH]1)N1CCN(c2ccccc2)CC1`, the “hERG current change (%, negative = inhibition) at 10uM” value came to -0.235%.
Consider `COc1ccc(CCNC(C)CCc2ccc(OC)cc2)cc1` (stereo not shown), for which the “hERG current change (%, negative = inhibition) at 10uM” value was -13%.
Consider `COc1ccc(S(=O)(=O)NCc2cccnc2)cc1NC(=O)c1ccc(Cl)cc1`, for which the “hERG current change (%, negative = inhibition) at 10uM” value is given as -52.2%.
For `COc1ccc(CCNC(=O)Cn2cnc3c(cnn3-c3ccccc3Cl)c2=O)cc1OC`, the “hERG current change (%, negative = inhibition) at 10uM” value was -1.24%.
The result for `CC(C)(C)OC(=O)NCCc1nnc(S(=O)(=O)Cc2ccc(Cl)cc2Cl)o1` reads -5.97%; that for `Cc1cccc(C(=O)NC2CCN(S(=O)(=O)c3ccccc3)CC2)c1`, 3.41%; that for `Cc1cccc(N2CCN(c3ccc(C(N)=O)cc3[N+](=O)[O-])CC2)c1C`, 21.7%.
The same measure for `CC1CCN(CC(=O)n2c3c(c4ccccc42)CCCC3)CC1.Cl`: 0.546%; for `C/C=C(\C)C(=O)NCCN1C2=NC[C@H](C(C)C)N2C[C@H]1Cc1ccc(O)cc1`: 23.1%.
The same measure for `O=C(Nc1ccc(F)cc1)C(c1ccccc1)N1CCN(CC(=O)N2CCOCC2)CC1` (stereo not shown): -52.1%.
For the molecule `COc1ccc(C(=O)N2CCN(c3cccc(Cl)c3)CC2)cc1`, the “hERG current change (%, negative = inhibition) at 10uM” value stood at -36%.
The result for `CCNc1ccc(C2(O)C(=O)c3ccccc3C2=O)cc1` reads 12.6%.
The same measure for `COc1ccc(-c2nc(CN3CCC(C(=O)NCC4CCCO4)CC3)c(C)o2)cc1OC` (stereo not shown): -20.9%; for `O=C(Nc1cccc(Cl)c1)N(CCN1CCOCC1)Cc1cccc(Cl)c1`: -22.1%.
Take `COCc1cc(CN2CCCC(C(=O)Nc3ccc(-c4ccco4)cc3)C2)ccc1OC` (stereo not shown): the “hERG current change (%, negative = inhibition) at 10uM” value is recorded as -7.12%.
Turning to `CN(C)CCN(C(=O)c1cccc2ccccc12)c1nc2cc3c(cc2s1)OCO3.Cl`, the “hERG current change (%, negative = inhibition) at 10uM” value is listed as -22.3%.
The result for `COc1ccccc1CNC(=O)C1CC2Cn3c(nc4cc(Cl)c(Cl)cc43)C2N1C` (stereo not shown) reads -65.4%; that for `Cc1ccc(C(=O)CSc2nc(N)cc(=O)[nH]2)cc1`, 2.68%; that for `COc1ccc(S(=O)(=O)N2CCOCC2)cc1C(=O)N(C)CCOc1ccc(Cl)cc1`, -79.8%.
Consider `CC(C)(C)C1CCC(=NNC(=O)CN(c2ccccc2)S(=O)(=O)c2ccccc2[N+](=O)[O-])CC1` (stereo not shown), for which the “hERG current change (%, negative = inhibition) at 10uM” value is 6.69%.
The same measure for `COc1ccccc1CNc1ncc(-c2ccc(F)cc2)n1C.O=C(O)C(=O)O`: -62%; for `Fc1ccc(OCCOCCN2CCCC2)cc1`: -12.6%; for `NC(=O)C1CCN(C2=C(Cl)C(=O)c3ccccc3C2=O)CC1`: 13.6%.
The same measure for `CC(=O)Nc1ccc(-c2csc(-c3cccnc3)n2)cc1`: 3.98%; for `COC(=O)C(C(=O)OC)C(C[N+](=O)[O-])c1ccc(OC)c(OC)c1` (stereo not shown): -22.7%; for `Cc1cc(C(=O)Nc2ccccc2)oc1C`: 7.57%.
The same measure for `Cc1nnc(NC(=O)C2=COCCO2)s1`: 7.13%.
For the molecule `CC1Cc2ccccc2N1c1ncnc2nc[nH]c12` (stereo not shown), the “hERG current change (%, negative = inhibition) at 10uM” value stood at -6.58%.
Take `COc1ccccc1N1CCN(C(=O)CCc2nnc3ccc(N4CCCC4)nn23)CC1`: the “hERG current change (%, negative = inhibition) at 10uM” value is reported as -34.1%.
For the molecule `COc1ccccc1-c1sc2cc3c(cc2c1C#Cc1ccccn1)OCO3`, the “hERG current change (%, negative = inhibition) at 10uM” value turned out to be 8.78%.
The result for `CC(Oc1cccc(Cl)c1)C(=O)Nc1ccccc1N1CCCC1` (stereo not shown) reads -15.3%; that for `Cc1cccc(Nc2ncnc(N)c2[N+](=O)[O-])n1`, 17.8%.
Turning to `Cc1ccn2c(-c3csc(NCc4ccccc4)n3)c(C)nc2c1.Cl`, the “hERG current change (%, negative = inhibition) at 10uM” value is on record as -72.4%.
The same measure for `O=C(c1ccoc1)N1CCCC(N2CCN(c3cccc(Cl)c3)CC2)C1` (stereo not shown): -41.3%.
The result for `Cl.OC(COc1ccc2c(c1)OCO2)CN1CCc2ccccc2C1` (stereo not shown) reads -28.5%; that for `CC(=O)c1ccc(OCC(O)CN2CCN(CCO)CC2)cc1.Cl` (stereo not shown), 9.1%; that for `COc1ccc(C)cc1S(=O)(=O)NCC(c1ccc2c(c1)OCO2)N1CCN(C)CC1` (stereo not shown), -68.2%.
The same measure for `COc1ccc(C(=O)N2CCN(c3ccc(C)cc3C)CC2)cc1OC`: -68.5%.
Turning to `NC(=O)[C@@H]1CC2(CC(c3cccc(NC(=O)COc4ccc(Cl)cc4)c3)=NO2)CN1C(=O)COc1ccc(Cl)cc1` (stereo partly shown), the “hERG current change (%, negative = inhibition) at 10uM” value was -29.4%.
The result for `O=C(CCN1CCN(c2ccccc2)CC1)N/N=C/c1ccc([N+](=O)[O-])o1` reads -73.4%; that for `CN1CC(=O)N=C1N`, 8.56%.
As for `O=C(NCC1CCCO1)c1cccc2ccccc12` (stereo not shown), the “hERG current change (%, negative = inhibition) at 10uM” value amounted to 21.2%.
The result for `CC(C)=CC(=O)N1CC[C@@H](N2CCN(c3ccccc3F)CC2)[C@H](O)C1` reads 1.23%; that for `NC(=O)CSc1cn(Cc2ccc(F)cc2)c2ccccc12`, 2.24%.
As for `CCN(CC)c1nc(C(N)=O)cc(-c2ccccc2)n1`, the “hERG current change (%, negative = inhibition) at 10uM” value was found to be -0.608%.
As to `CCOc1cccc2sc(N(CCCN(C)C)C(=O)c3ccc(S(=O)(=O)N(C)Cc4ccccc4)cc3)nc12.Cl`, the “hERG current change (%, negative = inhibition) at 10uM” value is given as -40.4%.
On to `O=C1c2ccccc2CN1CCSC(=S)N1CCOCC1`, for which the “hERG current change (%, negative = inhibition) at 10uM” value turned out to be -8.59%.
The same measure for `Cc1ccccc1C(=O)Nc1ccc(N2CCN(C)CC2)nc1`: -1.6%; for `COc1cc(-c2csc(C)n2)ccc1O`: 8.67%.
For `Clc1ccc(CN(CC2CCCO2)C(c2cccs2)c2nnnn2C2CCCC2)cc1` (stereo not shown), the “hERG current change (%, negative = inhibition) at 10uM” value is 3.97%.
The result for `CCCN1CCC(NC(=S)Nc2ccc([N+](=O)[O-])cc2)CC1` reads -52.6%; that for `CCc1cccc(CC)c1NC(=O)COc1ccccc1C(=O)c1cc(C#N)c(=O)n(C2CCCCC2)c1`, 14.4%; that for `Cc1ccccc1Cn1c(=O)n(Cc2ccco2)c(=O)c2ccccc21`, 2.24%.
`CC(C)(C)OC(=O)COc1cc(F)ccc1[N+](=O)[O-]`: the “hERG current change (%, negative = inhibition) at 10uM” value is given as -3.54%.
The same measure for `CCCSc1nc2cc(OC)c(OC)cc2c(=N)n1CCCN1CCOCC1`: -74.6%; for `CC(C)c1ccc(S(=O)(=O)N2CCN(C(=O)CN3C(=O)NC(C)(c4ccccc4)C3=O)CC2)cc1` (stereo not shown): -31.6%; for `N#Cc1c(N)nc2c3c(sc(=N)c2c1N)NC(=O)CC3c1c(F)cccc1Cl` (stereo not shown): -15.7%.
The result for `Cc1ccc(SC/C(O)=C(\C#N)c2nc3ccccc3s2)cc1` reads 29.9%; that for `CCCCCCNc1cc2n(c(=O)n1)CCc1cc(OC)c(OC)cc1-2`, -46.7%.
